The whole screen tested about 68,000 compounds, of which about 2,700 (4%) showed an effect of 50% or more. For the sample, strong results were picked, then their nearest neighbours and some compounds at random.
System: Plasmodium berghei
Assay: Screen against P. berghei liver stage (PbLuc), transformed with Luciferase, at 2uM
Assay type: functional, HepG2
Conditions: tested at 2 uM

Row | Structure (SMILES) | INHIBITION [%]
1 | CC(C)C(C)(C#N)NC(=O)Cn1cc(I)cn1 (centres undefined) | 64.9
2 | COc1cccc(CN2CCC(CO)(Cc3ccc(Cl)cc3)CC2)c1O | 71.83
3 | CS(=O)(=O)N1CCC2(CC1)CC(Oc1ccccn1)CO2 (centres undefined) | -0.23
4 | CCCS(=O)(=O)N1CCC2(CCN(Cc3cccc(F)c3)C2=O)C1 (centres undefined) | -25.61
5 | CCc1nn(C)c(Cl)c1CN(CCOC)Cc1cnn(C)c1 | -0.41
6 | Cn1cc(C(=O)Nc2ccc(CC(=O)NCC(F)(F)F)cc2)nn1 | 78.24
7 | N#Cc1cccc(C(=O)NC2CCc3c(ccc(=O)n3CC3CC3)C2)c1 (centres undefined) | -7.45
8 | O=C(CCc1ccccc1)NCC(O)c1c(F)cccc1F (centres undefined) | -17.44
9 | CN(CC(O)CO)C(=O)c1coc(COc2cccc(F)c2)n1 (centres undefined) | -5.13
10 | Cc1cc(C)c(S(=O)(=O)Nc2c(C)nc(N(C)C)nc2C)cc1C | -46.61
11 | c1cc(-c2cncc(C3CCNCC3)n2)n[nH]1 | 29.25
12 | CSCCCN1CCC(c2nnc(Cn3ccnc3)n2C2CC2)CC1 | 54.29
13 | O=C(CCCN1CCCCC1)N1CCN(C(=O)c2ccc[nH]2)CC1 | 2.7
14 | CC(C)c1cc(C2CCCN2C(=O)CN2C(=O)OC(C)(C)C2=O)no1 (centres undefined) | 64.74
15 | CN(Cc1ccc(Cl)s1)C(=O)COc1cccc(C(N)=O)c1 | 34.61
16 | COc1cc(OC)cc(C(=O)NCc2nn(C)c3c2COCC3)c1 | -63.73
17 | Cn1ccc(C(=O)NC2CCC23CCN(C(=O)c2ccccn2)CC3)c1 (centres undefined) | 53.29
18 | O=C1CCC2(CCCN(Cc3ccccc3F)C2)N1CC1CC1 (centres undefined) | 70.48
19 | CC(Cn1cccn1)NCC(=O)NC1(C#N)CCCCC1 (centres undefined) | 51.14
20 | CCc1nsc(N2CCCN(C(=O)c3ccc(CC)o3)CC2)n1 | -2.93
21 | CCc1nc(CCNC(=O)Nc2ccc(C(=O)NC)cc2)cs1 | -58.5
22 | CCCNC(=O)NC(=O)CN1C=Nc2ccccc2S1(=O)=O | -35.65
23 | NC(=O)C(Cc1ccccc1)NS(=O)(=O)Cc1ccccc1Cl (centres undefined) | -7.47
24 | COC[C@@]12CCO[C@@H]1CCN(C(=O)COc1ccc(C)cc1)C2 | -42.87
25 | Cc1cc(C(=O)N2CCC(Nc3cccnc3)CC2)c(C)s1 | 22.36
26 | Cc1ncc2c(c1CNC(=O)C1(C)CC1)CCNC2 | 51.9

Row | Structure (SMILES) | INHIBITION [%]
27 | O=C(CSc1nnc(N2CCOCC2)s1)NCc1cccs1 | 44.98
28 | Cc1cnn(CC2CCCCN2CC(=O)NCc2ccccn2)c1 (centres undefined) | 16.6
29 | Cc1nn(C)c(C)c1Cc1nc(N(C)C)no1 | 20.71
30 | COc1ccccc1CN1C[C@@H](F)[C@@H](OCc2nc3cnccc3[nH]2)C1 | 14.89
31 | O=C(CCc1ccc(Cl)cc1)N[C@@H]1CC[C@@H](O)[C@@H]1O | -11.3
32 | O=C(c1nn(-c2ccccc2F)cc1O)N1CCCCC1 | -10.64
33 | CC(C)(CN1CCOCC1)CN1CCC(Cc2cccc(CO)c2)C1 (centres undefined) | -7.7
34 | O=C(CN1CCOCC1)N1CCC(c2cc(N3CCCC3)ncn2)CC1 | 70.81
35 | Cn1cc(CN2CCC(c3ncc(Cl)cc3S(C)(=O)=O)CC2)cn1 | 22.95
36 | Cc1nc(-c2ccccc2)n(CC(=O)NC2CCCC2)n1 | 37.68
37 | CCc1nc(C2CCCN(C(=O)NC(C)C)C2)no1 (centres undefined) | 9.82
38 | Cc1nn(C)cc1Cn1c(=O)ccc2ccccc21 | 51.36
39 | CCc1nc(CN2CCOC(Cn3nc(C)cc3C)C2)no1 (centres undefined) | -7.73
40 | Clc1cnccc1N1CCCC2(CCCOC2)C1 (centres undefined) | 48.73
41 | CC(C)N(C)CC(=O)NCCc1nc(C(F)(F)F)cs1 | -18.28
42 | CC(=O)Nc1ccc2nc(-c3nccn3C[C@@H]3CCCO3)ccc2c1 | 25.13
43 | O=C(c1ccc2c(c1)COC2)N1CCCC(n2cncn2)C1 (centres undefined) | -45.72
44 | CCn1cnnc1CNC(=O)N1CCCC1 | 33.82
45 | COc1ccccc1OCc1cc(C(=O)N2CCC(NC(C)=O)C2)n[nH]1 (centres undefined) | -49.85
46 | O=C(C[C@@H]1COC[C@H]2CN(Cc3ccc(F)cc3)C[C@@H]12)N1CCOCC1 | 20.74
47 | Cc1nc(-c2cc(Cl)cc3c2OC(CN)C3)c[nH]1 (centres undefined) | 26.74
48 | CC(C)=CCCC(C)CN1CCC(n2cc(C(=O)NCCO)nn2)CC1 (centres undefined) | 48.93
49 | O=C(Cn1cc(C(=O)O)ccc1=O)Nc1ccc(Cl)cc1F | 33.23
50 | CC(CNC(=O)c1c[nH]nn1)Oc1cccc(Br)c1 (centres undefined) | -10.85
51 | CC(C)(C)n1ncc2c1NC(=O)CC2c1cccc(O)c1 (centres undefined) | 31.54
52 | Cc1ccsc1C(=O)N1CC(C(=O)NCC2CC2)C2(CCOCC2)C1 (centres undefined) | 2.41

Row | Structure (SMILES) | INHIBITION [%]
53 | COc1ccc2c(c1)OCC(CNC1CCc3ncnn3C1)=C2 (centres undefined) | -34.12
54 | c1cncc(COCc2nnc3n2CCN(Cc2cccs2)C3)c1 | 29.95
55 | O=C(CC1CN(Cc2ccccc2)CCO1)Nc1ccsc1 (centres undefined) | 19.53
56 | COc1cc(N2CCC3(CCCN(C(=O)c4cnccn4)C3)C2)ncn1 (centres undefined) | -42.01
57 | Cc1cnn(C2CCCN(C(=O)c3ccn(C)c(=O)c3)C2)c1 (centres undefined) | 16.51
58 | CCc1c(C)nc2ccccc2c1N1CCC(O)CC1 | 60.13
59 | CCC(=O)N1CCC2(C=C(C(=O)N(C)C)c3ccccc32)CC1 | -19.05
60 | CNC(=O)[C@H]1C[C@@H]2CCN(CCc3ccccc3)C[C@@H]2O1 | 21.77
61 | Cc1ccc(CN2C[C@@H](OCc3csc(C)n3)[C@H]3COC[C@H]32)s1 | 9.36
62 | CS(=O)(=O)N1CCC(NC(=O)COc2ccc(Cl)c(Cl)c2)CC1 | -34.45
63 | Cc1cnn(CC2CCCN2C(=O)c2cnc3n[nH]c(C)c3c2)c1 (centres undefined) | -27.31
64 | O=C1N(Cc2ccccc2F)CCCC12CCN(C1CCSCC1)C2 (centres undefined) | 11.26
65 | CCn1c(C2CCN(C(=O)c3cc(CC(C)C)on3)CC2)nn(C)c1=O | -5.44
66 | CCS(=O)(=O)N1CCc2c(nc(C3CCCN3)nc2NC)C1 (centres undefined) | 40.35
67 | COCC(=O)N1CCCN(Cc2c(C)nc3ccc(Cl)cn23)CC1 | 12.43
68 | OC1(CN2CCC(Cc3ncccn3)CC2)CCCCC1 | -9.61
69 | CCN(CC1CCCN(CCc2cccc(OC)c2)C1)C(=O)CN(C)C (centres undefined) | -85.72
70 | CNC(=O)c1cn[nH]c1C1(C)CCCN(Cc2ccccn2)C1 (centres undefined) | 19.47
71 | COc1ccc(CCC(C)Nc2cccc(SC)c2)cc1 (centres undefined) | 2.5
72 | Cc1noc(C2CCCN(C(=O)CCNc3ncccn3)C2)n1 (centres undefined) | 31.78
73 | COc1cccc(-c2noc(-c3ccc(NCC4CC4)nc3)n2)c1OC | -57.64
74 | Fc1ccc(CN2CC[C@H]3O[C@@H](COCC4CCOCC4)CC[C@H]32)cc1 | 32.31
75 | COc1ccc2[nH]c3c(c2c1)CN(c1cc(NCCO)nc(N)n1)CC3 | 13.24
76 | Cc1noc(C)c1CN1CCOC2(CCCN(c3nncs3)C2)C1 (centres undefined) | 31.96
77 | Cc1noc(C)c1CN(C)C(=O)Cn1c(=O)n(C)c2ccccc21 | -43.5
78 | CCN1C[C@H]2CCN(C(=O)NC)CC[C@H]2S1(=O)=O | -11.73

Row | Structure (SMILES) | INHIBITION [%]
79 | Cc1cc(C)nc(C2(C)CCCN2CCO)n1 (centres undefined) | -8.85
80 | CNC(=O)CCc1cc(C)nc(C2CCN(c3ccccc3)CC2)c1 | -107.54
81 | N#Cc1cccnc1N1CCCN(C(=O)CCc2nccs2)CC1 | -71.75
82 | Cn1cnc2cc(C(=O)N3CCN(CCO)[C@@H]4CS(=O)(=O)C[C@@H]43)ccc21 | 55.36
83 | CN(Cc1ccncc1)C1COC2(CCN(Cc3ccco3)CC2)C1 (centres undefined) | 45.36
84 | CN(Cc1ccsc1)C(=O)CN1CCOC(Cn2cccn2)C1 (centres undefined) | 62.46
85 | CCN(Cc1nnsc1Cl)C(C)c1ccc(C#N)cc1 (centres undefined) | 56.49
86 | CC(NC(=O)Cn1cccn1)c1cccnc1 (centres undefined) | 42.58
87 | Cc1ccc(C)c(OCC(=O)NC2CCN(c3ccccn3)CC2)c1 | 63.89
88 | CS(=O)(=O)CCN1CC(c2ccccc2)(c2ccccc2)CCC1=O | 19.12
89 | CN(C)C(=O)CN1CCCCC1c1nc(N)ncc1-c1cccc(F)c1 (centres undefined) | 65.76
90 | CN(C)C(=O)c1cccc(CN2CCN(CCO)CC2)c1 | 54.99
91 | Cc1cc(-c2cnc(NCc3ccc4c(c3)OCO4)nc2C(C)C)on1 | -0.95
92 | CC(C)C(=O)NCCCn1ncc2c(Cl)cccc21 | -7.01
93 | CNC(=O)Cn1nc(C(C)C)c2cnn(C(C)(C)C)c2c1=O | -30.6
94 | COc1cc2c(cc1-c1nc3c(cnn3C)[nH]1)OCO2 | 21.97
95 | CN(Cc1ccsc1)C(=O)c1n[nH]c(N)c1-c1ccccc1 | 8.75
96 | CN1CCC2(CCCN(C(=O)c3cncn3C)C2)CC1 | 13.26
97 | CC1CNC(=O)CCN1Cc1cc(O)c2cccc(F)c2n1 (centres undefined) | 18.31
98 | O=C(NCCc1nnc2n1CCC2)NCC1(c2cccc(F)c2)CC1 | -14.15
99 | COCCNc1ccc(CC2CCCN(Cc3c[nH]cn3)C2)nn1 (centres undefined) | -35.23
100 | Cc1nc(C(C)C)ncc1C(=O)N1CCc2c(nc(N(C)C)[nH]c2=O)C1 | 55.36
101 | COCCN1C(=O)CCC12CCCN(Cc1ccccc1F)C2 (centres undefined) | 7.88
102 | O=C(C[C@@H]1COC[C@H]2CN(C(=O)c3cccnc3)C[C@@H]12)N1CCOCC1 | 22.89
103 | CCc1nnc2ccc(N3CCN(S(=O)(=O)c4ccc(Cl)s4)CC3)nn12 | 52.31
104 | CCCN1CCCn2c(nc(CNC(=O)c3ccsc3)cc2=O)C1 | -2.19

— ChEMBL document CHEMBL4513216, “Probing the Open Global Health Chemical Diversity Library for Multistage-Active Starting Points for Next-Generation Antimalarials” (ACS Infect Dis, 2020)
